Data on three compounds can be found in PubChem BioAssay (EPA / NIEHS).

Molecules are shown by their SMILES. “And” between values parts separate entries of the source, which are not always exact repeats. Identical values can stand only once. Some compounds were tested as several samples or in several runs, with calls that do not always agree. The source made the active and inactive calls. How the source made its calls: active means hit-call score of the fitted dose curve at least 0.9, where 1 is the maximum; inactive means score below 0.9.

Assay [1] has as its target Bile acid receptor (Homo sapiens) (UniProt Q96RI1). Put plainly: ATG_IR1_CIS: Attagene CIS-FACTORIAL HepG2 Assay for human Nuclear Receptor Subfamily 1 Group H Member 4 (NR1H4), IR1 submotif (AID 2282946). To be noted: IR1 reporter transcription, actives raise or lower the signal. Put shortly: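 Readout: reporter transcript levels by RT-PCR with fluorescent capillary electrophoresis, from HepG2 cells transiently transfected with multiplexed cis-regulated reporters and dosed 24 h. Gain- or loss-of-signal fitted versus DMSO negative control.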

A short description of assay [2]: ATG_ISRE_CIS: Attagene CIS-FACTORIAL HepG2 Assay for human Interferon Regulatory Factor 1 (IRF1) binding to an Interferon-Stimulated Response Element (ISRE) (AID 2282948). To be noted: HepG2 ISRE cis-reporter (Attagene), mRNA transcription readout; actives raise or lower the signal. An outline of the steps:
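Multiplexed mRNA reporter readout in human liver HepG2 cells: cis-element-driven reporters transfected, compound added for 24 h, transcripts amplified, fluorescently labelled and sized by capillary electrophoresis; curve fitting bidirectional against DMSO.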

A short description of assay [3]: ATG_M_32_CIS: Attagene CIS-FACTORIAL HepG2 Assay for M32 Transcription Factor (Internal Marker) (AID 2282949).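 Further: background control marker of the multiplexed CIS panel rather than a real target.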 To be noted: HepG2 Attagene cis-factorial M32 reporter, mRNA; actives raise or lower the signal. An outline of the steps:
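Using DMSO as baseline, bidirectional curve fits were applied to reporter mRNA signals. These came from transiently transfected HepG2 cells exposed for 24 h, with RNA analysed by RT-PCR, FAM primer extension, HpaI digestion and CE.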

Assay [4] is described as follows: ATG_M_06_CIS: Attagene CIS-FACTORIAL HepG2 Assay for M06 Transcription Factor (Internal Marker) (AID 2282950). To be noted: HepG2 Attagene CIS-FACTORIAL M06 internal marker reporter; actives raise or lower the signal. An outline of the steps:
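Steps: transfect HepG2 with multiplexed cis-element reporter constructs; dose chemical 24 h; extract RNA with DNase treatment; reverse-transcribe, PCR-amplify, 6-FAM label, HpaI digest; separate fragments by capillary electrophoresis. Activity fitted both directions versus DMSO.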

Assay [5] deals with Hypoxia-inducible factor 1-alpha (Homo sapiens) (UniProt Q16665). Kind of assay: ATG_HIF1a_CIS: Attagene CIS-FACTORIAL HepG2 Assay for human Hypoxia Inducible Factor 1 (HIF1A) (AID 2282951). The note with it: HepG2 Attagene cis-factorial HIF1a reporter transcription; actives raise or lower the signal. An outline of the steps:
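Dosed 24 h, transfected HepG2 cells yielded total RNA whose reporter transcripts were RT-PCR-amplified and sized by capillary electrophoresis using fluorescent labelling; DMSO defined baseline, with gain and loss of signal both fitted.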

In assay [6] the target is Hepatocyte nuclear factor 6 (Homo sapiens) (UniProt Q9UBC0). Kind of assay: ATG_HNF6_CIS: Attagene CIS-FACTORIAL HepG2 Assay for human Hepatocyte Nuclear Factor 6 (HNF6) (AID 2282952). The note with it: HepG2 Attagene cis-factorial HNF6 reporter transcription; actives raise or lower the signal. An outline of the steps:
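Activity values derive from bidirectional fitting against DMSO of reporter mRNA levels, measured by capillary electrophoresis of labelled RT-PCR products from HepG2 cells exposed 24 h.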

Assay [7] concerns the target Heat shock factor protein 1 (Homo sapiens) (UniProt Q00613). Put plainly: ATG_HSE_CIS: Attagene CIS-FACTORIAL HepG2 Assay for human Heat Shock Transcription Factor 1 (HSE) (AID 2282953). The note with it: HepG2 HSE cis-reporter, Attagene RNA transcription; actives raise or lower the signal. An outline of the steps:
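Cells were transfected with cis-element-driven reporter constructs, dosed for 24 h, then total RNA was reverse-transcribed and reporter cDNA amplified, FAM-labelled and digested with HpaI. Fragments were resolved by capillary electrophoresis; gain or loss was fitted against DMSO.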

The nature of assay [8]: ATG_MRE_CIS: Attagene CIS-FACTORIAL HepG2 Assay for human Metal Responsive Element (MRE) (AID 2282954). To be noted: HepG2 MRE cis-reporter transcription, Attagene multiplex; actives raise or lower the signal. An outline of the steps: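 Readout: capillary electrophoresis of 6-FAM-labelled, HpaI-digested RT-PCR reporter products. System: HepG2 cells carrying transient multiplexed cis reporters, dosed 24 h. Analysis: bidirectional fit, DMSO baseline.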

Assay [9] can be described thus: ATG_PBREM_CIS: Attagene CIS-FACTORIAL HepG2 Assay for human Phenobarbital-responsive Enhancer Module (PBREM) (AID 2282955). The note with it: HepG2 PBREM cis-reporter, Attagene multiplexed transcription; actives raise or lower the signal. Put shortly: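 Transfected liver-derived HepG2 cells exposed 24 h; PBREM reporter transcript quantified via RT-PCR and capillary electrophoresis, with activity in either direction referenced to DMSO.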

The target in assay [10] is Paired box protein Pax-6 (Homo sapiens) (UniProt P26367). Kind of assay: ATG_Pax6_CIS: Attagene CIS-FACTORIAL HepG2 Assay for human Paired Box 6 (PAX6) (AID 2282956). The note with it: HepG2 CIS-FACTORIAL PAX6 reporter transcription, RNA readout; actives raise or lower the signal. Put shortly: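 Fluorescent RT-PCR products separated by capillary electrophoresis report PAX6-linked promoter mRNA in HepG2 cells 24 h post-dose. Curves fitted bidirectionally, DMSO as negative control.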
Chain of Paired box protein Pax-6 (Homo sapiens) (P26367 whole entry, looked up): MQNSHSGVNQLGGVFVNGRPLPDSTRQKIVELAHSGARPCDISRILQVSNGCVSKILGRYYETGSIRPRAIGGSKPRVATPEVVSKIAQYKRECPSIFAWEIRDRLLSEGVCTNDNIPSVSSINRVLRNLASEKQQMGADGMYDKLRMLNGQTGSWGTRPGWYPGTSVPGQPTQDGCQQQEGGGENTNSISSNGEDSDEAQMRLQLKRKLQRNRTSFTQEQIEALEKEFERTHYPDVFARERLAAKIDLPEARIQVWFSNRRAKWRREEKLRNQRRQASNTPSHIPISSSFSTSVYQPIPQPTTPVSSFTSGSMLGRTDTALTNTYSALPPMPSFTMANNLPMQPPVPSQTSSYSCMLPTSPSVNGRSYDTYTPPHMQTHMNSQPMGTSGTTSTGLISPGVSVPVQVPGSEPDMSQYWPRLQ

Assay [11] is described as follows: ATG_PXRE_CIS: Attagene CIS-FACTORIAL HepG2 Assay for human Pregnane X Receptor Element (PXRE) (AID 2282957). To be noted: HepG2 Attagene CIS-FACTORIAL PXRE reporter, mRNA; actives raise or lower the signal. Put shortly:
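Fluorescent capillary electrophoresis of amplified reporter cDNA gave the signal, collected 24 h after dosing HepG2 cells that held transfected cis-element reporter constructs.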

Assay [12] can be described thus: ATG_PPRE_CIS: Attagene CIS-FACTORIAL HepG2 Assay for human Peroxisome Proliferator-activated Response Element (PPRE) (AID 2282958). The note with it: HepG2 PPRE cis-element reporter, Attagene transcription factor profiling; actives raise or lower the signal. An outline of the steps: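 Measured endpoint: PPRE-controlled reporter mRNA, detected by RT-PCR and capillary electrophoresis fluorescence, from transiently transfected HepG2 cells 24 h after dosing. Curves fitted in both directions using DMSO baseline.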

Assay [13] can be described thus: ATG_RORE_CIS: Attagene CIS-FACTORIAL HepG2 Assay for human RAR-related Orphan Receptor Element (RORE) (AID 2282959). To be noted: HepG2 Attagene cis-factorial RORE reporter, mRNA; actives raise or lower the signal. An outline of the steps: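 Transiently transfected HepG2 reporter cells were treated 24 h. Reporter transcripts were detected by RT-PCR and capillary electrophoresis, with bidirectional fitting against DMSO.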

The nature of assay [14]: ATG_Sox_CIS: Attagene CIS-FACTORIAL HepG2 Assay for human SRY-box transcription factor (SOX) (AID 2282960). To be noted: HepG2 Attagene cis-factorial SOX reporter, mRNA; actives raise or lower the signal. An outline of the steps: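 Gain- or loss-of-signal endpoint, fitted bidirectionally with DMSO as negative control. Based on reporter mRNA from transfected HepG2 cells harvested 24 h post-treatment and quantified via RT-PCR and capillary electrophoresis.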

The target in assay [15] is Transcription factor Sp1 (Homo sapiens) (UniProt P08047). Kind of assay: ATG_Sp1_CIS: Attagene CIS-FACTORIAL HepG2 Assay for human Specificity Protein 1 (Sp1) (AID 2282961). To be noted: HepG2 Sp1 cis-reporter transcription, actives raise or lower the signal. An outline of the steps:
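Endpoint reflects endogenous Sp1 transcriptional activity, not an exogenous fusion protein: HepG2 cells with transfected cis-regulated reporters, 24 h dosing, RT-PCR/capillary electrophoresis mRNA read-out, DMSO-normalised bidirectional fit.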

Assay [16] in a line: ATG_SREBP_CIS: Attagene CIS-FACTORIAL HepG2 Assay for human Sterol Regulatory Element Binding (SREBP) (AID 2282962). To be noted: HepG2 Attagene cis-factorial SREBP reporter, mRNA; actives raise or lower the signal. Put shortly: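 Endogenous factor activity is measured in HepG2 through multiplexed reporter units under cis-element control. Following a 24 h incubation, reporter transcripts are reverse-transcribed, PCR-amplified and sized by capillary electrophoresis; activity is fitted in both directions relative to DMSO.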

Assay [17] concerns the target Signal transducer and activator of transcription 3 (Homo sapiens) (UniProt P40763). Put plainly: ATG_STAT3_CIS: Attagene CIS-FACTORIAL HepG2 Assay for human Signal Transducer and Activator of Transcription 3 (STAT3) (AID 2282963). The note with it: HepG2, Attagene cis-factorial STAT3 reporter transcription; actives raise or lower the signal. Put shortly:
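Uses human liver HepG2 transiently carrying cis-regulated reporter transcription units. Following 24 h dosing, reporter mRNA induction was detected by RT-PCR and capillary electrophoresis, analysed bidirectionally versus DMSO.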

Assay [18] in a line: ATG_TCF_b_cat_CIS: Attagene CIS-FACTORIAL HepG2 Assay for human T-Cell-Factor with beta-catenin (TCF/b-cat) (AID 2282965). To be noted: HepG2 TCF/beta-catenin cis-reporter transcription, actives raise or lower the signal. Put shortly:
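HepG2 cells transiently transfected with multiple cis-promoter-regulated reporter transcription units, so endogenous transcription factor activity is measured. Reporter mRNA read 24 hours after dosing by RT-PCR, fluorescent labelling and capillary electrophoresis; bidirectional fitting against DMSO.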

A short description of assay [19]: ATG_GRE_CIS: Attagene CIS-FACTORIAL HepG2 Assay for human Glucocorticoid Response Elements (GRE) (AID 2282947). The note with it: HepG2 GRE cis-reporter, Attagene multiplex mRNA; actives raise or lower the signal. An outline of the steps: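 HepG2, transient cis-reporter transfection, 24 h. Reporter mRNA: RT-PCR then CE, fluorescence. Fit both directions vs DMSO.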

Assay [20] can be described thus: ATG_TA_CIS: Attagene CIS-FACTORIAL HepG2 Assay for human TA Basal Promoter (AID 2282964). To be noted: HepG2 Attagene CIS-factorial TA basal promoter reporter; actives raise or lower the signal. An outline of the steps: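 Steps: transfect HepG2 with MRTUs; dose 24 h; isolate RNA, DNase-treat, reverse-transcribe; PCR and FAM-label reporter cDNA; digest with HpaI 2h at 37 C; run capillary electrophoresis. Activity fitted both directions against DMSO.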

Chain of Hypoxia-inducible factor 1-alpha (Homo sapiens) (Q16665 whole entry, looked up): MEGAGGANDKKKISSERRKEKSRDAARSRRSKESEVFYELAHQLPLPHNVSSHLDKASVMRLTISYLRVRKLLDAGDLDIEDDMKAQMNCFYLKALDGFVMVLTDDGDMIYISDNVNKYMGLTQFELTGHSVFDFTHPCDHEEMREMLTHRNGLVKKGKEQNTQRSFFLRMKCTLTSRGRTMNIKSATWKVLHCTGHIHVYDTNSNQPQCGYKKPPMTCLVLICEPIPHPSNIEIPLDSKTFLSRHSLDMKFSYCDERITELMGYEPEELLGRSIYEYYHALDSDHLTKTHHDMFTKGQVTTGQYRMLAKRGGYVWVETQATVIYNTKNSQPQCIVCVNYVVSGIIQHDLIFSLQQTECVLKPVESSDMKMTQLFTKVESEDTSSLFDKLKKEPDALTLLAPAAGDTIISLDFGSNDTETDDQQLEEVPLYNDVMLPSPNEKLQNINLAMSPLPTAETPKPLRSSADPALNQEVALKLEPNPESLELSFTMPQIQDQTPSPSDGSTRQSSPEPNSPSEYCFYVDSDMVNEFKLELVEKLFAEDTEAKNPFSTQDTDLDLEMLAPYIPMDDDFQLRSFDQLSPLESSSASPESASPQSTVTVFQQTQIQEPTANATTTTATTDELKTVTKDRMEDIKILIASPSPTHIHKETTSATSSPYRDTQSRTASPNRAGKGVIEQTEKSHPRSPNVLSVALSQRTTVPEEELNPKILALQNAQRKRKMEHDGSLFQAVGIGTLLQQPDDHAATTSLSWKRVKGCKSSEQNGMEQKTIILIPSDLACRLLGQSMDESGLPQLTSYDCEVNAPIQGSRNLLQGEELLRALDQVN
Chain of Hepatocyte nuclear factor 6 (Homo sapiens) (Q9UBC0 whole entry, looked up): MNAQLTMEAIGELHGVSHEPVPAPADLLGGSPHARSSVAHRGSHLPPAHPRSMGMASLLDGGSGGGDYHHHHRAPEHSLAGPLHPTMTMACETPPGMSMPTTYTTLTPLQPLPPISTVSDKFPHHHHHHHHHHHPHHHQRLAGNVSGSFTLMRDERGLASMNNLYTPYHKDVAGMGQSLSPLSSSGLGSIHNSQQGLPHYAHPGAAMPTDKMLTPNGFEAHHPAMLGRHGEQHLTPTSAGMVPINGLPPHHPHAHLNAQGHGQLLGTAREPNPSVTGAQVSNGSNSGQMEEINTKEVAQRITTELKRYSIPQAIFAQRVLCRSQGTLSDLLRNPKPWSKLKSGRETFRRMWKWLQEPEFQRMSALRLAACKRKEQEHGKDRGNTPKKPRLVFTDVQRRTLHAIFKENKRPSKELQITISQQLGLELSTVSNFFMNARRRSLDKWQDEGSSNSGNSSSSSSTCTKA
Chain of Signal transducer and activator of transcription 3 (Homo sapiens) (P40763 whole entry, looked up): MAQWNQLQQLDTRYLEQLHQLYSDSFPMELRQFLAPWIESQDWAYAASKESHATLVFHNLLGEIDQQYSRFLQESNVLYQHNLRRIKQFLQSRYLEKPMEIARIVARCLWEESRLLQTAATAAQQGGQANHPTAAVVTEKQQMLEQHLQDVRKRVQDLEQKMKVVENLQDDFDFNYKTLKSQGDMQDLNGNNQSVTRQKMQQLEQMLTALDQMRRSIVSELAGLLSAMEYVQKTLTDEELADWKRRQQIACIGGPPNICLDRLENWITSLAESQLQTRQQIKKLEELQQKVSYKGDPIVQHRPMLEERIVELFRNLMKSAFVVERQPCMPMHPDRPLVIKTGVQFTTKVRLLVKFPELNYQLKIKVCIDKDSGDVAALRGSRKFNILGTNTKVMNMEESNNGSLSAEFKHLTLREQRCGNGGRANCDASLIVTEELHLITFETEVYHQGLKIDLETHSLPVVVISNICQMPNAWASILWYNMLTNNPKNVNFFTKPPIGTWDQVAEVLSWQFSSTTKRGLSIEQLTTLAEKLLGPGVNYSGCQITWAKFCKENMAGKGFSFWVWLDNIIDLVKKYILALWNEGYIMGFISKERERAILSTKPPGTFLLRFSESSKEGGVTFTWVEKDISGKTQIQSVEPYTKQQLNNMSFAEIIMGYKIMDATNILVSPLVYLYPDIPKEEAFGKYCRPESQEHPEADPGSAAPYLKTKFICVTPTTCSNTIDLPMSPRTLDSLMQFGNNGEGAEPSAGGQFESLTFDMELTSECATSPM
Chain of Transcription factor Sp1 (Homo sapiens) (P08047 whole entry, looked up, the tested form may be a part): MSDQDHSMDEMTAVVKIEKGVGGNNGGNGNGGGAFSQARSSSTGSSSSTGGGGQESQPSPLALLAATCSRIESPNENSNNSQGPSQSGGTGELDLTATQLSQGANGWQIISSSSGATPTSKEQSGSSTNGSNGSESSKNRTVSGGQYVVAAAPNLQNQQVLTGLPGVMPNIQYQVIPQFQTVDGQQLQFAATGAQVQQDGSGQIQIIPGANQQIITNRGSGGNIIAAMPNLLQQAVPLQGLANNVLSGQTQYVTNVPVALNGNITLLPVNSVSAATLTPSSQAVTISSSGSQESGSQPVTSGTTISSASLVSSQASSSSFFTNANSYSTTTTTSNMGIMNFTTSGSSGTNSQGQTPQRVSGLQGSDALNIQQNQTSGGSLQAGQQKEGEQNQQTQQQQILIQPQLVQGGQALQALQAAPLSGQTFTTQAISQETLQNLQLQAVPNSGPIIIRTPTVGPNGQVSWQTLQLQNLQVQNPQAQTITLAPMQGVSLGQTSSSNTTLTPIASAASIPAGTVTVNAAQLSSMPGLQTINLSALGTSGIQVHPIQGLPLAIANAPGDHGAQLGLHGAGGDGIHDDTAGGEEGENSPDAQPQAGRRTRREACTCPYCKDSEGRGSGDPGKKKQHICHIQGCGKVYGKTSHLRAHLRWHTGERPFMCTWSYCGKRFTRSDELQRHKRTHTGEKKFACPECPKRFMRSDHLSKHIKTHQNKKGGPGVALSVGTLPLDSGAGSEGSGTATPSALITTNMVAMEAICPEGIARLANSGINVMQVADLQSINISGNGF
Chain of Heat shock factor protein 1 (Homo sapiens) (Q00613 whole entry, looked up, the tested form may be a part): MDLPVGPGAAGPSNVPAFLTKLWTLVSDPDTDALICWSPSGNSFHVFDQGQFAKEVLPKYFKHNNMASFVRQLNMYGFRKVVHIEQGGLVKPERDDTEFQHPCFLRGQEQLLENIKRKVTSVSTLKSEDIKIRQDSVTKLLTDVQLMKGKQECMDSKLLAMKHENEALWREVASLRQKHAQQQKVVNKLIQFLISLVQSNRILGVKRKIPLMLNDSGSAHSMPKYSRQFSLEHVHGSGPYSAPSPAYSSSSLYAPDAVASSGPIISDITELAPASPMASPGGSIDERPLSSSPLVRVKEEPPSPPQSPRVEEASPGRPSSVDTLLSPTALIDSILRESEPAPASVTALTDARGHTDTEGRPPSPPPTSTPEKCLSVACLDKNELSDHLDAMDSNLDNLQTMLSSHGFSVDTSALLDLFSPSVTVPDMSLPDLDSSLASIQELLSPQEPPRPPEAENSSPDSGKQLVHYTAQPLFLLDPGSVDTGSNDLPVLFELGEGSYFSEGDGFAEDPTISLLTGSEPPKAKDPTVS
Chain of Bile acid receptor (Homo sapiens) (Q96RI1 whole entry, looked up): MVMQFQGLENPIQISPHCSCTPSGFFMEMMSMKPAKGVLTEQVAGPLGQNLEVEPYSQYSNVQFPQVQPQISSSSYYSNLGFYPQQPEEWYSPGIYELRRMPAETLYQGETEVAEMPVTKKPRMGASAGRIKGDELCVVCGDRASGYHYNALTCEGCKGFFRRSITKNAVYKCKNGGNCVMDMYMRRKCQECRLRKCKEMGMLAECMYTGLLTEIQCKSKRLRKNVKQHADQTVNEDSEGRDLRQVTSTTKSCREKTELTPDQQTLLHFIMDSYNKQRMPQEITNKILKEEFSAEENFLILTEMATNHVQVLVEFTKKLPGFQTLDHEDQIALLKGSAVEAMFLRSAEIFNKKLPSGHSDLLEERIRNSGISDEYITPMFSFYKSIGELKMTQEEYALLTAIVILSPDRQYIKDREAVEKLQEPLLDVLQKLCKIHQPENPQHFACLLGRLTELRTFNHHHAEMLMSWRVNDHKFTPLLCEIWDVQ

On to `Cc1cccc2ccccc12`, for which the result in assay [1], in assay [2], in assay [3], in [4], in assay [5] and in assay [6] was inactive. In addition, the compound was called inactive in assay [7], in assay [8], in assay [9], in assay [10], in assay [11] and in assay [12]. Further, the compound was classed as inactive in [13], in [14], in assay [15], in assay [16], in assay [17] and in [18].

With `CCCCCCCCCC(=O)O`, the outcome in assay [19], in [2], in [3], in assay [4], in [5] and in assay [6] was inactive. Besides, the compound was classed as inactive in [7], in assay [8], in assay [10], in assay [11], in assay [14] and in [15]. Also, the compound was called inactive in [16], in [17] and in assay [20]. The results for the half-maximal activity concentration (AC50) in assay [11] and in assay [16] were 27.4 µM (active) and 104 µM (active), respectively.

Regarding `CC1(C)NC(=O)N(c2ccc([N+](=O)[O-])c(C(F)(F)F)c2)C1=O`, the compound was called inactive in [1], in assay [2], in assay [3], in assay [4], in [6] and in assay [7]. Besides, the result in assay [8], in assay [9], in assay [10], in assay [14], in assay [15] and in assay [16] was inactive. Moreover, the result in [17] and in assay [18] was inactive. The AC50 in assay [11] is 27.5 µM (active) and 6.9 µM (active) and 27.3 µM (active).

The term AC50 denotes the concentration giving half of the maximal activity seen.
